The list is not random: actives were taken first. Their share in the collection is about 7.3%.
FMDV inh = High Throughput Screening for Foot and Mouth Disease Virus Antivirals; FMDV antiviral cell-based qHTS; Potency, µM (titrated, usually from 57.9 µM), most hits filed as inhibitors; 410,000 tested, 1.2% active; AID 1159524, 2015; calls by dose curve; tested in HEK293T cells; further: read-out not given here; nearly all actives have a fitted effect of over 45% in size
HCV inhibitor = qHTS Assay for Inhibitors of Hepatitis C Virus (HCV); Huh7.5.1 HCVcc-Cre infection, luciferase reporter, 44 h; Potency, µM (top dose mostly 41.8 µM), usual class: inhibitors; 340,000 tested, 3.4% active
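Luciferase read-out (15 sec integration) after a 15 min room-temperature substrate step quantifies HCVcc-Cre infection. Cells, 1,000 per well, had compound added 4 h post-plating, then virus at ~0.5 moi, and were cultured 44 h.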
HCMV antiviral = qHTS Assay for inhibitors of the human cytomegalovirus (HCMV); activity change, negative = inhibition, % at 57.5 µM; 410,000 tested, 4.5% active; HFF cells, HCMV-luciferase reporter, 72 h; hits give low values; in the data active means activity change below about -60%; inconclusive means no clear call, values can overlap the other calls; inactive means above about -39%
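Inhibition of viral replication was scored as loss of reporter luminescence in HFFs infected with HCMV-luciferase (MOI 1 PFU/cell) for 72 h; compounds tested at 2 doses, normalized to buffer and Salinomycin controls.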
AmpC inh no detg = qHTS Inhibitors of AmpC Beta-Lactamase (assay without detergent). Potency, µM (series often up to 57.1 µM), actives largely listed as inhibitors. AmpC nitrocefin hydrolysis, absorbance 480 nm, 0.0001% Triton. 330,000 tested, 0.52% active. P00811; further: nearly all actives have a fitted effect of over 20% in size
Target sequence (P00811 whole entry, looked up): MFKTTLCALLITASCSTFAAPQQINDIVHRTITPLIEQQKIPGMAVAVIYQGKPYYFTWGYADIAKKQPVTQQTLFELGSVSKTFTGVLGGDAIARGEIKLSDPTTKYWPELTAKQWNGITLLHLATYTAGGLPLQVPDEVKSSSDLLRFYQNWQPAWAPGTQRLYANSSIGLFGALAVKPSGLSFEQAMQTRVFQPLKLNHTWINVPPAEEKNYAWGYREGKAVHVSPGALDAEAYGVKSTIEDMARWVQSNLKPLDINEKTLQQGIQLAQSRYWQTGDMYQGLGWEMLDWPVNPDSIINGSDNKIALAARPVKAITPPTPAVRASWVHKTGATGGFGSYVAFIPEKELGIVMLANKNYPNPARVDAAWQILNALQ
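AmpC (5.3 nM in the dispensed reagent) in 20 mM phosphate pH 7.0 with 0.01% (detergent screen) or 0.0001% Triton X-100 was preincubated with compounds for 15 min at room temperature. Nitrocefin was then added from an 800 uM solution, and hydrolysis was followed at 480 nm.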
AmpC inh detg = qHTS Inhibitors of AmpC Beta-Lactamase (assay with detergent); AmpC hydrolysis of nitrocefin, absorbance 480 nm, 0.01% Triton; Potency, µM (doses to about 114 µM), actives largely listed as inhibitors; 370,000 tested, 0.041% active; AID 485294, 2010; further: nearly all actives have a fitted effect of over 25% in size
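20 mM phosphate pH 7.0 + 0.01% (detergent screen) or 0.0001% Triton X-100; 5.3 nM AmpC reagent; cpd preinc 15 min RT; nitrocefin (800 uM stock) to start; A480 q20 s × 4 min; Activity was normalised to no-enzyme and no-compound control wells.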
Of the large screens only hits and unclear results are named; the others gave an inactive call. Unless noted, the call rests on the fitted dose curve; in most records, active means well fitted curve in the direction sought with a large enough effect; inconclusive means small, poorly fitted or top-dose-only effect, or another doubt; inactive means no such curve, though single readings can be large; an effect the other way counts as inactive or inconclusive.

O=C1C=C(NCCc2cc(Br)c(O)c(Br)c2)C(=O)c2ncccc21	FMDV inh 10µM, HCV inhibitor inconclusive, HCMV antiviral -100 (no result: AmpC inh no detg, AmpC inh detg)
CC(=O)c1ccc(N2CCN(CC(O)COC(c3ccccc3)c3ccccc3)CC2)cc1 (stereo not drawn)	HCV inhibitor 4µM, AmpC inh detg inconclusive
CCCn1nc2cc(C(=O)NCc3ccc4c(c3)OCO4)ccc2c1OCC	HCV inhibitor inconclusive
CCc1ccc(OCC(=O)Nc2ncn[nH]2)c(Br)c1	none (no result: HCV inhibitor, AmpC inh no detg)
O=C(NCc1ccc(F)cc1F)[C@@H]1CCCN1C(=O)[C@@H]1CCCN1	none (no result: HCV inhibitor, AmpC inh no detg, AmpC inh detg)
Nn1c(SCc2ccc(Br)cc2)nnc1-c1ccncc1	HCMV antiviral -63.0
O=C(c1ccc(F)cc1)N1CC(=O)N2[C@H](CO)[C@H](c3ccc(Br)cc3)[C@@H]2C1	none (no result: FMDV inh, HCV inhibitor, AmpC inh no detg, AmpC inh detg)
COc1cc(OC)cc(C(=O)Nc2cc(-c3nc4cccnc4s3)ccc2C)c1	none (no result: HCV inhibitor, AmpC inh no detg)
COc1ccc(NC(=O)C2Cc3c(-c4ccccc4)ccnc3O2)cc1OC (stereo not drawn)	FMDV inh 35.5µM (no result: HCV inhibitor, HCMV antiviral, AmpC inh no detg, AmpC inh detg)
CNc1ncnc(NC)c1[N+](=O)[O-]	none (no result: AmpC inh no detg, AmpC inh detg)
CCc1cc2c(SCC(=O)N3CC(=O)Nc4ccccc43)ncnc2s1	HCMV antiviral -60
CCCn1nnnc1NCc1ccc(N(CC)CC)cc1	none
Fc1ccc(CSc2nnc(-c3ccncc3)o2)cc1	none
Cc1nn2c(CN(C(=O)COc3ccccc3)c3ccccc3)nnc2c2ccccc12	HCMV antiviral -68
O=C(Nc1ccc(F)cc1)Nc1cc(OCC(F)(F)F)cc(OCC(F)(F)F)c1	HCV inhibitor inconclusive, HCMV antiviral -101
Brc1ccc(CSc2nnc(-c3cccnc3)o2)cc1	HCMV antiviral -68.3

Assay outcomes (PubChem)
